Shown are actives, neighbours in structure and some others; about 5.4% of the full set was active somewhere.
ALR H2O2 inh: human ALR oxidase inhibition via reduced H2O2 | purified ALR, DTT oxidation, H2O2 HRP-luminol luminescence | inhibition, % (test concentration not listed) | actives 3.8% (n = 290,000);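 active means mean replicate inhibition above about 79%, with every replicate also reaching it, limit read from the data; inconclusive means only one of the two criteria met; inactive means mean below limit and not every replicate reaching it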
Target sequence (P55789 whole entry, looked up): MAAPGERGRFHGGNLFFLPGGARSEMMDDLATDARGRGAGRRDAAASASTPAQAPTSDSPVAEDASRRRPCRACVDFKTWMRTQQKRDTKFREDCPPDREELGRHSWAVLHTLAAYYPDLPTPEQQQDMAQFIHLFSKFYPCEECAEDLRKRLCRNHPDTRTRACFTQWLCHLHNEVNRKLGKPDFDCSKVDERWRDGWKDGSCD
PP1 inh: PP1-alpha (human) inhibition in PP5 counter-screen | P62136 | purified PP1alpha, OMFP fluorescence | inhibition, % at 6.7 µM | actives 0.9% (n = 320,000) | AID 2235;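 active means inhibition above the mean inhibition of all tested compounds plus 3 SD, computed separately for each screening campaign, cut at about 15% in these data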
Target sequence (P62136 whole entry, looked up): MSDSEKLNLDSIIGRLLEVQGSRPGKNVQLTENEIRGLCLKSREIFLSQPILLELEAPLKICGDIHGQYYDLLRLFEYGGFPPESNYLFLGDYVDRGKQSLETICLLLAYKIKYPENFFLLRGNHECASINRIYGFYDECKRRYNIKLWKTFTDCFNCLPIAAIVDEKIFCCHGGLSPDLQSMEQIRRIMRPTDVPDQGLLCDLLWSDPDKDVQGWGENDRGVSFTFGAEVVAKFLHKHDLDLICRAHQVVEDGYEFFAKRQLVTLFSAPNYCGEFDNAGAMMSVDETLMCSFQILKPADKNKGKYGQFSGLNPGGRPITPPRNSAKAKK
Calb FLC: affects C. albicans growth with fluconazole; growth inhibition, % (no concentration beside the values); C. albicans CaCi-2 (fluconazole-resistant clinical isolate) + fluconazole, Alamar Blue growth, 48 h; actives 0.57% (n = 300,000);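 active means growth inhibition above about 58% in most replicates, limit read from the data, passing the limit was not always enough; inconclusive means exactly half the replicates above a set limit; inactive means most replicates below a set limit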;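 further: all wells also contain fluconazole at 8 µg/ml as a sub-toxic cotreatment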
PP5 primary: blocks human protein phosphatase 5 activity. inhibition, % at 6.7 µM. P53041. actives 0.18% (n = 320,000). purified PP5c, OMFP substrate fluorescence;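 active means inhibition above the campaign's mean inhibition across all tested compounds plus 3 SD, cut at about 9.5% in these data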
CSC inhib: cancer stem cell inhibition; cancer stem cell-like cells viability, luminescence; inhibition, % at 7.5 µM; actives 1.1% (n = 300,000); AID 2717; in the data active means inhibition above about 75%; inconclusive means no clear call, values can overlap the other calls; tested in HMLE shEcad cells
Of the large screens only hits and unclear results are named; the others gave an inactive call; ! = not confirmed by another sample.

COc1ccccc1OCCCN1C(=O)C(=O)c2cccc(C)c21	none
Cn1c(=O)c(C(=O)COC(=O)c2cc(-c3ccco3)nc3ccccc23)c(N)n(Cc2ccccc2)c1=O	PP1 inh 19.1
CC(C)OC(=O)CSc1nnc(-c2ccncc2)n1N	none (no result: ALR H2O2 inh)
O=C(CSc1nnc(C2CC2)n1-c1ccccc1)Nc1ccc(N2CCOCC2)cc1	ALR H2O2 inh 98 (no result: CSC inhib)
COc1ccc(CCNC(=O)CSc2nc(O)c(CC(C)C)c(=O)[nH]2)cc1OC	ALR H2O2 inh 97.8
CC1(C)CC(NC(=O)c2ccc(Cl)cc2)CC(C)(C)N1	none
O=C(Cc1ccccc1)NNC(=O)Cc1ccccc1	none
O=C1c2cccc3cccc(c23)C(=O)C1(O)O	ALR H2O2 inh 99.1
O=C(CSC1=NCCS1)Nc1ccccc1F	ALR H2O2 inh 99, Calb FLC inconclusive
Cc1c(C(=O)OCC(=O)Nc2c(C)n(C)n(-c3ccccc3)c2=O)oc2ccccc12	ALR H2O2 inh 99
O=C(CCCc1ccccc1)NCCN1CCOCC1	none
N#CC(C#N)=C1C=C2C=C(N3CCCCC3)CCC2CC1 (stereo not given)	ALR H2O2 inh 99.2 (no result: Calb FLC)
Cc1ccc(NC(=O)COC(=O)CSC(=S)N2CCOCC2)cc1	ALR H2O2 inh 98.3 (no result: CSC inhib)
COc1cc(C(=O)NNC(=S)NC(=O)c2ccc(Cl)cc2)cc(OC)c1OC	ALR H2O2 inh 96
CC(C)NC(=O)/C(C#N)=C\c1ccc(N(C)C)o1	ALR H2O2 inh 97
COc1ccc(CCNC(=O)CSc2cc(=O)[nH]c(N)n2)cc1OC	none
CCc1c(C)sc(NC(=O)c2ccco2)c1C(=O)N1CCCCC1	ALR H2O2 inh 81
CC(=O)/C(=N/Nc1ccccc1)N1CCOCC1	ALR H2O2 inh 99.0
CCCc1cn(S(=O)(=O)c2ccc(OC)cc2OC)nc1N	ALR H2O2 inh 98
Cc1ccc(S(=O)(=O)NCC2COc3ccccc3O2)cc1 (stereo not given)	none
CC(OC(=O)c1ccc(Cl)c(S(N)(=O)=O)c1)C(=O)NCC1CCCCC1 (stereo not given)	none (no result: Calb FLC)
CCOC(=O)C(=O)/C(C#N)=C/Nc1ccccc1	none
CCCCCCCCCn1c2c(c(=N)c3c1CCC3)CCCC2	Calb FLC 105.0 (no result: ALR H2O2 inh, PP1 inh, PP5 primary, CSC inhib)
CNc1nc(C)c(C(C)(C)C)s1	none
O=C(O)/C(=C\c1ccco1)NC(=O)c1ccccc1	ALR H2O2 inh 97 (no result: CSC inhib)
COc1ccc(-c2nnc(NC(=O)c3cc(Cl)ccc3Cl)o2)cc1	Calb FLC 83 (no result: ALR H2O2 inh)
CC(C)CCOCC(O)CCC(=O)NNC(=S)Nc1ccccc1 (stereo not given)	none
CCOc1cc(/C=C/c2cc(C(=O)O)c3ccccc3n2)ccc1O	ALR H2O2 inh 89
Cc1cc(S(=O)(=O)N2CCN(c3ccccc3O)CC2)c(C)s1	ALR H2O2 inh 98.1
Cc1ccc(NC2c3ncccc3C(=O)N2C2CCCCC2)cc1 (stereo not given)	ALR H2O2 inh 96
O=C(Nc1ccccc1)C1=C(O)CC(c2ccco2)CC1=Nc1ccccc1 (stereo not given)	none
CC(=O)c1ccc(Oc2cc(-c3ccccc3)nc(-c3ccccc3)n2)cc1	none
Cc1cccc(N2CCN(S(=O)(=O)c3ccc(S(=O)(=O)N4CCCC4)cc3)CC2)c1C	none (no result: CSC inhib)
COc1ccc(OC)c(NC(=O)c2cc3c(=O)n4ccccc4nc3n2C)c1	none (no result: ALR H2O2 inh)
CCOc1c(C)cc(-c2ncccc2O)cc1C	ALR H2O2 inh 92!
COc1ccc(OC)c(NC(=O)COc2ccc(S(=O)(=O)NC(C)C)cc2)c1	none
Cc1nnsc1C(=O)Nc1ccc(S(=O)(=O)N2CCCCC2C)cc1 (stereo not given)	none
CCN(CC)CCNc1nc(-c2ccc(OC)cc2)c(-c2ccc(OC)cc2)s1	ALR H2O2 inh 99
S=C(NCCc1ccccn1)Nc1ccccc1Cl	ALR H2O2 inh 94
CN1C(=O)SC(Nc2cccc3ccccc23)C1=O (stereo not given)	ALR H2O2 inh 90
Nn1c(SCc2cn3ccsc3n2)nnc1-c1ccncc1	none
CCOC(=O)c1cc(CN2CCOCC2)oc1-c1ccccc1	none
N#C/C(=C(/O)c1ccc(Br)s1)c1nc2ccccc2[nH]1	none (no result: ALR H2O2 inh)
CC(=O)Nc1cccc(NC(=O)c2cccc(-c3ccc(O)cc3)c2)c1	ALR H2O2 inh 99 (no result: CSC inhib)
CN1CCCNc2nc3ccccc3nc21	ALR H2O2 inh 80.0
CCCN1C(=O)CC(=O)N=C1SCC(=O)Nc1ccccc1F	ALR H2O2 inh 99 (no result: PP1 inh, Calb FLC, PP5 primary)
COc1ccc(/C=C/c2c(-c3ccc(OC)cc3)oc3ccccc23)cc1	none
CC(C)N(CC(N)=O)c1ncnc2sc(-c3ccccc3)cc12	none (no result: ALR H2O2 inh)
COc1ccc([N+](=O)[O-])cc1NC(=O)c1ccc(CN(c2ccc(C)c(C)c2)S(C)(=O)=O)cc1	Calb FLC inconclusive
O=C(NCc1cccs1)C1CCCN1C(=O)Nc1cccc(Cl)c1 (stereo not given)	none
CC(Sc1ccsc1[N+](=O)[O-])C(=O)NCc1ccco1 (stereo not given)	none
CC(=O)Nc1cccc(NC(=O)CSc2ncc(C(=O)Nc3ccccc3)c(=O)n2C)c1	none (no result: ALR H2O2 inh)
CCCCc1nnc(NC(=O)C(C)Sc2nc(N)cc(=O)[nH]2)s1 (stereo not given)	Calb FLC 75.6
C=CCn1c(SCC(=O)Nc2nccs2)nnc1-c1cc2cccc(OC)c2o1	PP1 inh 17
O=C1CC(c2ccc3c(c2)OCCO3)Oc2ccccc21 (stereo not given)	none
CC(C)NC(=O)CSc1nc2ccccc2n1CC(=O)N1CCc2ccccc21	none
Cc1cccc(-n2c(CCn3nc(C)c([N+](=O)[O-])c3C)n[nH]c2=S)c1	ALR H2O2 inh 92
CCC(=O)Nc1cccc(NC(=O)c2cccc([N+](=O)[O-])c2C)c1	none
CCCC(=O)Nc1ccc2c(c1)nc1n2CCOC1	none
CC(=O)c1c(C(C)=O)c(C)n(-c2nc(-c3ccc(C)c(C)c3)c(C)s2)c1C	none
CCOC(=O)Cc1cc(=O)n2[nH]c(C)c(-c3ccccc3)c2n1	PP1 inh 15.3
CC[C@H](C)Cc1cn([C@@H](CCCN=C(NC(=O)OC(C)(C)C)NC(=O)OC(C)(C)C)C(=O)NCCCCCCCCCCC(=O)N2CCN(C(=O)OC(C)(C)C)CC2)nn1	Calb FLC 86.3
Oc1cccc(-c2nc3c4c(ncn3n2)-c2ccccc2CC42CCCC2)c1	CSC inhib 111.4
O=C(NNC(=S)Nc1ccc(Cl)cc1)c1ccccc1OC(F)F	Calb FLC 102 (no result: ALR H2O2 inh)
CCCC(=O)C1C(=O)CC(CC(C)SCC)CC1=O (stereo not given)	none
CC1(C(=O)N(Cc2ccccc2)Cc2ccccc2)CC1(Br)Br (stereo not given)	none (no result: ALR H2O2 inh)
Cc1cc(NN)nc2ccc(Cl)cc12	none
CC(C)(C)c1ccccc1OCC(=O)NCCC(=O)O	none
